FBW7 act: human FBW7 E3 ligase activation, primary screen; Q969H0; AlphaScreen FBW7–phospho-cyclin E peptide binding, activator screen; normalized activity (activation), % at 26.1 µM; actives 0.13% (n = 650,000); in the data active means normalized activity above about 1.9%;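 further: purified mutant Fbw7 with reduced substrate affinity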
GPR151 activ: activates the human receptor GPR151; Q8TDV0; PathHunter beta-arrestin GPR151 cells, luminescence; activation, % at 11.2 µM; actives 1% (n = 650,000); in the data active means activation above about 4.9%;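 further: 0% = median of compound wells and 100% = cells with positive control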
MITF primary: blocks human microphthalmia-associated transcription factor. actives 0.91% (n = 650,000). AlphaScreen MITF homodimerization, bead proximity signal. inhibition, % at 2.6 µM; in the data active means inhibition above about 50%;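 further: 0% = vehicle wells with protein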
Target sequence (O75030 whole entry, looked up): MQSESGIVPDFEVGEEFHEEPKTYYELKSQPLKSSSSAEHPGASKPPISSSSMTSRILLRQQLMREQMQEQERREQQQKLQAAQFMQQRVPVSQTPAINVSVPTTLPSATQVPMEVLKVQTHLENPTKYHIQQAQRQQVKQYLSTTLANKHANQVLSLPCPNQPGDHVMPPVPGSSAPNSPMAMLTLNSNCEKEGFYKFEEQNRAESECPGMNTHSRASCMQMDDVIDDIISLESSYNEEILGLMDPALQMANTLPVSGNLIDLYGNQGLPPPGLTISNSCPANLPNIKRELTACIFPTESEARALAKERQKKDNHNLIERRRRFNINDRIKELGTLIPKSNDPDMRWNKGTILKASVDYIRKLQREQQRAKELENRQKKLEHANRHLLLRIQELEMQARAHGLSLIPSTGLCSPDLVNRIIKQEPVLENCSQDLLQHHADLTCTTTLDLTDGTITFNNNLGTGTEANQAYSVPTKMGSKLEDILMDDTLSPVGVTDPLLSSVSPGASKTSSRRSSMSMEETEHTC
TEAD-YAP block: TEAD-YAP interaction inhibition. HEK-TIYL cells, TEAD-Gal4/YAP UAS-luciferase luminescence. inhibition, % at 9.12 µM. actives 1.4% (n = 640,000); in the data active means inhibition above about 32%;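 further: 0% = median of test compound wells and 100% = reference inhibitor wells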
Numbers without * were called inactive. Most compounds without a hit are left out; they make up all but 3.4% or so of the library.

`O=C(CCc1ccccc1)Nc1ccc(Oc2ccc3c(c2)C(=O)NC3=O)cc1` gave FBW7 act 0.0, GPR151 activ 0.4, MITF primary -2.8 and TEAD-YAP block 52.0*.
For O=C(NCc1ccccc1)C(c1ccccc1)N(Cc1cccs1)C(=O)c1cnccn1 (stereo unspecified) the results were FBW7 act 0.0, GPR151 activ -0.5, MITF primary 3.2 and TEAD-YAP block 34.2*.
`CC(=O)c1ccc(NC(=O)c2ccc(C)c([N+](=O)[O-])c2)cc1` gave FBW7 act -0.4, GPR151 activ -0.6, MITF primary -5.1 and TEAD-YAP block -22.7.
For COC(=O)c1sc(NC(=O)c2ccc(C)c(C)c2)c(C(N)=O)c1C the results were FBW7 act -0.1, GPR151 activ -0.9, MITF primary 1.9 and TEAD-YAP block -7.8.
`CC(=O)N(C)C1=C(N2CCCCC2)C(=O)c2ccccc2C1=O` gave FBW7 act 0.3, GPR151 activ -1.5, MITF primary -0.5 and TEAD-YAP block 91.2*.
Screening COC(=O)C(C)Sc1nc(N(C)C)nc(N2CCOCC2)n1 (stereo unspecified) returned FBW7 act 0.1, GPR151 activ 0.5, MITF primary -1.6 and TEAD-YAP block 7.8.
COc1ccccc1CC(=O)O/N=C(\N)Cc1ccc([N+](=O)[O-])cc1 was read as FBW7 act -0.1, GPR151 activ -0.7, MITF primary 7.9 and TEAD-YAP block -4.1.
For Cc1cccc(NC(c2ccc(F)cc2)c2ccc3cccnc3c2O)n1 (stereo unspecified) the results were FBW7 act -0.3, GPR151 activ -1.7, MITF primary 26.0 and TEAD-YAP block 85.8*.
Screening CCc1ccc(CN2CCN(C(=O)c3ccccc3)CC2)cc1 returned FBW7 act -0.1, GPR151 activ -0.3, MITF primary 23.9 and TEAD-YAP block -10.2.
O=C(COc1ccccc1)Nc1ccc(N2CCC(NCc3ccccc3)CC2)cc1 was read as FBW7 act -0.4, GPR151 activ 1.1, MITF primary 10.2 and TEAD-YAP block 33.6*.
`Cc1ccc2[nH]c3c(=O)n(CCCN4CCCC4=O)cnc3c2c1` gave FBW7 act 0.1, GPR151 activ -0.8, MITF primary 11.0 and TEAD-YAP block -38.2.
Screening CCN1CCc2c(sc(NC(=S)NC(=O)/C=C/c3ccccc3)c2C(N)=O)C1 returned FBW7 act -0.3, GPR151 activ -0.1, MITF primary 10.5 and TEAD-YAP block -2.5.
For O=C(CCC(=O)Nc1cccc(Cl)c1)N/N=C/c1ccccc1O the results were FBW7 act 0.5, GPR151 activ -0.1, MITF primary 56.3* and TEAD-YAP block 6.7.
`O=C(Nc1ccc(Br)cc1)c1ccc([N+](=O)[O-])o1` gave FBW7 act 0.3, GPR151 activ 1.4, MITF primary 9.9 and TEAD-YAP block 9.4.
Cc1ccc(C(=O)Nc2nc(Cl)c(C#N)s2)cc1 was read as FBW7 act 0.0, GPR151 activ -11.7, MITF primary 1.7 and TEAD-YAP block 70.6*.
For Clc1cccc(OCCN2CCNCC2)c1 the results were FBW7 act 1.0, GPR151 activ -1.9, MITF primary 49.0 and TEAD-YAP block 2.9.
Screening Fc1cc(-c2nc(Nc3cccc(CN4CCCC4)c3)ncc2F)cc(N2CCOCC2)c1 returned FBW7 act 0.4, GPR151 activ -1.1, MITF primary 11.0 and TEAD-YAP block 93.3*.
`Cc1ccc2nc(-c3ccc(N)cc3)sc2c1` gave FBW7 act 0.0, GPR151 activ -7.1, MITF primary 18.2 and TEAD-YAP block 85.9*.
`CN1CCN(C(c2ccccn2)c2cc(Cl)c3cccnc3c2O)CC1` (stereo unspecified) gave FBW7 act -0.3, GPR151 activ 0.6, MITF primary 28.2 and TEAD-YAP block 6.8.
For COC(=O)c1ccc2c(c1)C(=O)/C(=C/c1ccccc1OC)O2 the results were FBW7 act 0.1, GPR151 activ 1.7, MITF primary -2.2 and TEAD-YAP block -2.7.
For O=C1CCC(CCNCc2ccccc2F)N1CC1(c2ccccc2)CCOCC1 (stereo unspecified) the results were FBW7 act 0.0, GPR151 activ 0.1, MITF primary 4.8 and TEAD-YAP block 2.4.
Screening Cc1cc(C)n2c(SCCOc3ccccc3)nnc2n1 returned FBW7 act 0.1, GPR151 activ -0.2, MITF primary 13.3 and TEAD-YAP block -21.4.
For COc1cccc(-c2cc(C(=O)Nc3cc(OC)c(OC)c(OC)c3)on2)c1 the results were FBW7 act -0.3, GPR151 activ 0.1, MITF primary 3.6 and TEAD-YAP block 42.1*.
Screening Cc1ccc(C(=O)Nc2nnc(SCC(=O)Nc3ccc(F)c([N+](=O)[O-])c3)s2)cc1 returned FBW7 act 0.1, GPR151 activ 0.9, MITF primary -2.7 and TEAD-YAP block 82.9*.
Screening COc1ccc(CN2CCN(Cc3ccc(OC)c(OC)c3)CC2)cc1OC returned FBW7 act 1.1, GPR151 activ -0.2, MITF primary 9.4 and TEAD-YAP block 6.8.
Screening CN(C)c1ccc(/C=C(/C#N)c2ccc(C#N)cc2)cc1 returned FBW7 act 0.8, GPR151 activ 3.6, MITF primary 6.8 and TEAD-YAP block -60.3.
For O=C(NC1CC1)c1ccc(-c2nc(NCCc3ccc(O)cc3)c3ncn(-c4ccccc4)c3n2)cc1 the results were FBW7 act 0.0, GPR151 activ -1.3, MITF primary -3.5 and TEAD-YAP block 55.6*.
`COC(=O)CCNC(=O)NC(CCC(C)C)c1c(-n2cccc2)sc2c1CCN(C)C2` (stereo unspecified) gave FBW7 act -0.1, GPR151 activ 1.9, MITF primary -2.9 and TEAD-YAP block -6.4.
Screening O=C(NCc1cccc(C(F)(F)F)c1)c1csc(Nc2ccc(C(F)(F)F)cc2)n1 returned FBW7 act 0.0, GPR151 activ 1.3, MITF primary -11.4 and TEAD-YAP block -5.7.
Screening O=C1CCCN1c1ccc(S(=O)(=O)Nc2ccc(F)c(Cl)c2)cc1 returned FBW7 act 0.0, GPR151 activ 1.2, MITF primary -2.1 and TEAD-YAP block 46.5*.
`C/C(=N\NC(=O)COc1cccc(Br)c1)c1ccc(C)cc1` gave FBW7 act -0.1, GPR151 activ 1.3, MITF primary -11.0 and TEAD-YAP block -1.2.
`NC(=O)c1ccccc1NC(=O)c1ccc(CN2CCOCC2)cc1` gave FBW7 act -0.2, GPR151 activ -0.1, MITF primary 24.0 and TEAD-YAP block 36.1*.
For CC(=O)c1ccc(OCC(=O)Nc2nccs2)cc1 the results were FBW7 act -0.1, GPR151 activ -5.9, MITF primary 6.2 and TEAD-YAP block 54.9*.

From PubChem BioAssay
